Test results from PubChem BioAssay (NCI).
Compounds without any hit were thinned out: in the full panel of roughly 79,000, 15% have a hit. Active and inactive are the calls of the source. Cut-off read from the data, not from the text of the source: active = growth inhibition above about 70%; inactive = the rest.

How the values were obtained:
[1] = NCI Yeast Anticancer Drug Screen. Data for the wt1 strain (AID 149);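 note: 0% = growth of vehicle-treated wt1 cultures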; conditions: S. cerevisiae wt1 strain (SPY 50644) growth inhibition, hits give high values
Summary of the method: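 The wt1 strain was treated with compounds, and growth was compared with vehicle-treated cultures to give inhibition.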

[2] = NCI Yeast Anticancer Drug Screen. Data for the rad50EPP+ strain (AID 151);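 note: 0% = growth of vehicle-treated control cultures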; conditions: S. cerevisiae rad50 mutant strain, hits give high values
Summary of the method: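 In this screen, rad50EPP+ yeast were exposed to compounds. Growth inhibition was scored against vehicle-treated controls.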

[3] = NCI Yeast Anticancer Drug Screen. Data for the rad50 strain (AID 155);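 note: 0% = growth of vehicle-only cultures of the same strain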; conditions: S. cerevisiae rad50 strain growth inhibition, hits give high values
Summary of the method: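 Cells are treated with compound, grown, and their growth is then scored against vehicle-only cultures of the same repair-deficient yeast strain.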

[4] = NCI Yeast Anticancer Drug Screen. Data for the mec2-1 strain (AID 157); conditions: S. cerevisiae mec2-1 strain, hits give high values
Summary of the method: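 Vehicle-treated cultures served as reference for growth inhibition of compound-exposed mec2-1 yeast.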

[5] = NCI Yeast Anticancer Drug Screen. Data for the rad14 strain (AID 159);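 note: 0% = growth of vehicle-treated control cultures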; conditions: S. cerevisiae rad14 strain growth inhibition, hits give high values
Summary of the method: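 Readout: yeast growth inhibition, referenced to vehicle-only cultures. Strain bears a defined alteration in DNA damage repair.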

[6] = NCI Yeast Anticancer Drug Screen. Data for the sgs1 mgt1 strain (AID 161);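 note: 0% = growth of cultures given vehicle only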; conditions: S. cerevisiae sgs1 mgt1 strain, hits give high values
Summary of the method: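 Mutant yeast exposed to compound; growth scored against vehicle-only wells.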

[7] = NCI Yeast Anticancer Drug Screen. Data for the CLN2oe strain (AID 163);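 note: 0% = growth of vehicle-only control cultures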; conditions: S. cerevisiae CLN2oe strain, hits give high values
Summary of the method: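 Inhibition relative to vehicle-treated yeast is reported. Cells: strain with genetic alteration in cell-cycle control, grown with compound.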

[8] = NCI Yeast Anticancer Drug Screen. Data for the cln2 rad14 strain (AID 165);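 note: 0% = growth equal to vehicle treated cultures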; conditions: S. cerevisiae cln2 rad14 strain, hits give high values
Summary of the method: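 Each compound was tested on cln2 rad14 yeast. Inhibition of growth was calculated against vehicle-exposed controls.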

[9] = NCI Yeast Anticancer Drug Screen. Data for the bub3 strain (AID 167); conditions: S. cerevisiae bub3 mutant strain, hits give high values
Summary of the method: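 Part of a panel of yeast mutants defective in DNA damage repair or cell cycle regulation. Each strain is grown with compound, and inhibition is calculated relative to solvent-treated cultures.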

[10] = NCI Yeast Anticancer Drug Screen. Data for the sgs1 strain (AID 173);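 note: 0% = growth of vehicle-only control cultures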; conditions: S. cerevisiae sgs1 mutant, hits give high values
Summary of the method: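 Screen format: yeast with repair or checkpoint alterations, compound exposure, growth read relative to vehicle.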

[11] = NCI Yeast Anticancer Drug Screen. Data for the mlh1 rad18 strain (AID 175); conditions: S. cerevisiae mlh1 rad18 strain growth inhibition, hits give high values
Summary of the method: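 Vehicle-treated cultures served as the reference for growth inhibition in a yeast strain carrying DNA damage repair alterations exposed to each compound.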

[12] = NCI Yeast Anticancer Drug Screen. Data for the rad18 strain (AID 177); conditions: S. cerevisiae rad18 mutant growth inhibition, hits give high values
Summary of the method: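 Test articles were incubated with altered yeast defective in DNA damage repair. Results are given as inhibition of growth versus vehicle.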

[13] = at 5.0 µM (retest, dose inferred, filed as 0.5)
[14] = at 50.0 µM (retest, dose inferred, filed as 5.0)

Measured: growth inhibition

CN(C)N1C(=O)SCC(c2ccccc2)(c2ccccc2)C1=O
active: [12]; at 100.0 µM 75%
inactive: [1]; at 1.2 µM -4% | [1]; at 3.7 µM -4% | [1]; at 11.0 µM -3% | [1]; at 33.0 µM 6% | [1]; at 100.0 µM 16% | [2]; at 1.2 µM -2% | [2]; at 3.7 µM 2% | [2]; at 11.0 µM -32% | [2]; at 33.0 µM 4% | [2]; at 100.0 µM 7% | [3]; at 1.2 µM 4% | [3]; at 3.7 µM 7% | [3]; [13] -10% | [3]; at 11.0 µM 8% | [3]; at 33.0 µM 30% | [3]; [14] 61% | [3]; at 50.0 µM 64.8% | [3]; at 100.0 µM 50% | [4]; at 1.2 µM 1% | [4]; at 3.7 µM 1% | [4]; [13] 9% | [4]; at 11.0 µM 2% | [4]; at 33.0 µM 9% | [4]; [14] 43% | [4]; at 50.0 µM 10.2% | [4]; at 100.0 µM 27% | [5]; at 1.2 µM 1% | [5]; at 3.7 µM -3% | [5]; at 11.0 µM -4% | [5]; at 33.0 µM -15% | [5]; at 100.0 µM -19% | [6]; [13] 11% | [6]; [14] 43% | [6]; at 50.0 µM 15.4% | [7]; at 1.2 µM -2% | [7]; at 3.7 µM 7% | [7]; at 11.0 µM 2% | [7]; at 33.0 µM 1% | [7]; at 100.0 µM 2% | [8]; [13] -26% | [8]; [14] 3% | [8]; at 50.0 µM 6.9% | [9]; at 1.2 µM -2% | [9]; at 3.7 µM -1% | [9]; [13] 12% | [9]; at 11.0 µM 12% | [9]; at 33.0 µM 17% | [9]; [14] 60% | [9]; at 50.0 µM 21.6% | [9]; at 100.0 µM 23% | [10]; at 1.2 µM -1% | [10]; at 3.7 µM 1% | [10]; at 11.0 µM 4% | [10]; at 33.0 µM 20% | [10]; at 100.0 µM 34% | [11]; [13] 12% | [11]; [14] 29% | [11]; at 50.0 µM 47% | [12]; at 1.2 µM 6% | [12]; at 3.7 µM 5% | [12]; at 11.0 µM 26% | [12]; at 33.0 µM 59%
